About 31,000 (8.9%) of roughly 350,000 compounds were called active. Entries that show only a call come without a potency. Not shown: some 15% with an inconclusive outcome. This is one part of a sample in which actives are shown more often than they occur. Values without a mark were called inactive. Calls follow the shape of the dose curve; as a rule, active = well fitted inhibition curve with a large enough effect; inconclusive = small, poorly fitted or top-dose-only effect; inactive = no such curve, though single readings can be large or run the other way.
Potency is read from the fitted curve at half-maximal effect.

For this assay, the target named is Histone-lysine N-methyltransferase EHMT2 (Homo sapiens) (UniProt Q96KQ7). Briefly: qHTS Assay for Inhibitors of Histone Lysine Methyltransferase G9a. Also: nearly all actives have a fitted effect of over 75% in size. The settings on record: G9a H3K9 monomethylation, AlphaScreen, 2 h; series mostly up to 59 µM. An excerpt: Methylated lysines, on the N-terminal tails of histone proteins serve as epigenetic markers to recruit factors that can then modify local chromatin structure to lead to functional consequences. G9a and other members of the SUV39 family of the SET domain-containing superfamily of histone lysine methyltransferases (HMT) have been identified to specifically methylate Lys9 of histone H3 (H3K9). G9a catalyzes the mono- and di-methylation of H3K9 in mammalian euchromatic regions, where the resulting H3K9me2 is indicative of transcriptional repression. […] The inhibition of G9a will result in transcriptional activation and work synergistically with DNA methyltransferase and histone deacetylase inhibitors, to kill cancer cells. This qHTS assay for identification of G9a inhibitors is a chemiluminescence based AlphaScreen (PerkinElmer). Methylation of biotinylated-histone peptide is measured through specific antibody-based detection, in conjunction with streptavidin-coated donor and anti-IgG antibody-coated acceptor beads. The method is particularly well suited for detection of inhibitors acting by the desired histone peptide competitive mechanism and is applicable to testing other HMTs. Although AlphaScreen has significant advantages with its utility in a variety of epigenetic target assays, the primary screening data provided in this deposition should be used with caution due to the prevalence of screening artifacts. An AlphaScreen counterscreen is highly recommended to be run against any putative actives to eliminate non specific artifacts. Alternatively, one can use other AlphaScreen assays in PubChem to filter out promiscuous hits. Quinn et al. A chemiluminescence-based method for identification of histone lysine methyltransferase inhibitors. Mol Biosyst 6(5): 782-8. 2010. PMID: 20567762 [2] Baell,Holloway. New substructure filters for removal of pan assay interference compounds (PAINS) from screening libraries and for their exclusion in bioassays. J Med Chem. 53(7):2719-40. 2010. PMID: 20131845 NIH Molecular Libraries Probe Production Network [MLPCN] NIH Chemical Genomics Center [NCGC] Structural Genomics Consortium (SGC) NIH Grant: 5U54 MH084681-02
Histone-lysine N-methyltransferase EHMT2 (Homo sapiens), sequence (Q96KQ7 913-1193 limits assumed): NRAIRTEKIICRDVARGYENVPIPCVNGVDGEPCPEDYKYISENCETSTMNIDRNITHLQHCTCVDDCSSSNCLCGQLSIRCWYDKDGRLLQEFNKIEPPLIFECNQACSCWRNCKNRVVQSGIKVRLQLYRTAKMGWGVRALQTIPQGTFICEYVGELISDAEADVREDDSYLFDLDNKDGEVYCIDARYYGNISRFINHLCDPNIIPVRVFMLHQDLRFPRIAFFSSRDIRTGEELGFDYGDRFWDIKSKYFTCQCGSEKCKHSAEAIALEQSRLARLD
To each well of a 1,536w plate, 2ul of HMT enzyme (final 20nM) were added, using a nanoliter dispenser. The G9a- and GLP-inhibitor BIX-01294 (CID: 25150857) are used as an intraplate control, with a 16-point titration in duplicate. A Kalypsys pin-tool transferred 23nl of library compound solution in DMSO to each well. Following a 15 min incubation of enzyme with compounds at room temperature, 1ul mixture of b-H3K9 peptide substrate (final 500nM) and SAM cofactor (final 20uM) were added. Reactions were allowed to proceed at room temperature for 2 hours. Methylated b-H3K9 peptide product was detected with 0.5 ug/mL rabbit polyclonal anti-monomethyl histone H3K9 antibody (Abcam Inc., Cambridge, MA) and 20 ug/mL each streptavidin-coated donor and anti-rabbit IgG acceptor AlphaScreen beads. Antibody and beads were added in a 1ul dispense, for a final volume of 4ul, and plates were incubated, protected from the light, for 10 min at room temperature. Microplates were then read on an EnVision multilabel plate reader using the 1,536 plate HTS AlphaScreen aperture (excitation time 80 ms, measurement time 240 ms).
In general terms: Quantitative high-throughput screening tests each substance at several concentrations.
Consider `CCN(CC(=O)Nc1ccc(NC(C)=O)cc1)C(=O)CSC(=S)N1CCCC1`, for which the activity, negative = inhibition is -6.65% [at 12.7 µM]. The same measure, in the same setting: the figure for `CSCCC(NC(=O)COc1ccccc1)C(=O)OCCOc1ccc(F)cc1` (configuration not stated) is -5.75% [at 102 µM]. Take `COc1ccccc1CSc1nc2ccccc2[nH]1`: the Potency entry was “inactive”. Turning to `CCC1(CC)NC(=O)N(CC(=O)OCC(=O)c2cc(C)c(C)cc2C)C1=O`, the Potency entry is “inactive”.

Consider `C=CCn1c(CNC(=O)c2ccco2)nnc1SCC(=O)c1ccc(OC)cc1`, for which the Potency result was “inactive”.

On to `C=CCOc1ccccc1/C=N/NC(=O)Cc1ccccc1`, for which the activity, negative = inhibition was -1.48% [at 0.501 µM].

Regarding `CCOC(=O)c1ccc(NC(=O)Cc2cccs2)cc1`, the activity, negative = inhibition is 23% [at 102 µM]. On to `Cc1ccc2ncc(C(=O)Nc3ccc(OC(F)(F)F)cc3)c(=O)n2c1`, for which the Potency entry was “inactive”. Same read-out and setting: with `Cc1ccc2nc(N3C(=O)C(O)=C(C(=O)c4ccco4)C3c3cccc(O)c3)sc2c1` (configuration not stated) the figure was 31.6 µM (active); with `COc1ccc(Cn2c(=O)c3oc4ccccc4c3n(CC(=O)Nc3ccc(F)cc3F)c2=O)cc1`, “inactive”.

Take `Cc1ccc(C)c(NC(=S)NNC(=S)Nc2ccc(C(C)C)cc2)c1`: the Potency is 31.6 µM (active). On the same count and under the same terms, the entry for `CCC(Cc1ccccc1)NC(=O)C1CCCCC1` (configuration not stated) is “inactive”; for `CC(=O)Nc1ccc(S(=O)(=O)N2CCN(S(=O)(=O)c3cccs3)CC2)cc1` it is “inactive”. The same measure, in the same setting: the figure for `CC(Sc1sc(=S)sc1SC(C)C(=O)O)C(=O)O` (configuration not stated) is 50.1 µM (active). Turning to `O=c1[nH]c(SCc2ccccc2)nnc1-c1ccccc1`, the Potency entry was “inactive”. On the same count and under the same terms, the entry for `CCc1nnc(NC(=O)c2cc(S(=O)(=O)N3CCCCC3)ccc2C)s1` is “inactive”; for `Brc1ccc(-c2csc(N/N=C/c3ccc4c(c3)OCO4)n2)cc1` it is 3.55 µM (active); for `CCOC(=O)N1CCN(S(=O)(=O)c2cc(Br)cc3c2N(C(=O)C2CC2)CC3)CC1` it is “inactive”. For `COc1ccccc1-c1nc(SC)n[nH]1`, the activity, negative = inhibition was -11.3% [at 102 µM]. On to `CCCCn1c(N)c(N(CCOC)C(=O)CSCC(=O)Nc2cccc(C)c2)c(=O)[nH]c1=O`, for which the Potency result is “inactive”. The same measure, in the same setting: with `Cc1ccc(NC(=O)c2cc(-c3ccc(C)o3)nc3ccccc23)nc1` the figure was 2.24 µM (active); with `Cc1ccc(Cl)cc1NC(=O)Cc1ccc(-n2c(C)nc3cccnc32)cc1`, “inactive”. Consider `Cc1c(Cl)cccc1NC(=O)Cn1cc(C(=O)c2cccs2)c2ccccc21`, for which the Potency entry was “inactive”. For the compound `CCOc1ccc(Nc2ncnc3scc(-c4ccc(OC)cc4)c23)cc1`, the activity, negative = inhibition is 2.22% [at 12.7 µM].

With `CCc1nnc(NS(=O)(=O)c2ccc(NC(=S)NC(=O)c3cccs3)cc2)s1`, the Potency result is “inactive”.

For `CCCCCCSc1ccc([C@@H]2[C@@H]3C(=O)N(CC)C(=O)[C@@H]3[C@]3(C(=O)OC)CCCCN23)cc1OC`, the activity, negative = inhibition was 2.26% [at 2.33 µM]. As for `CCOC(=O)Cc1csc(SCC(=O)Nc2ccc(C)cc2F)n1`, the Potency entry was “inactive”.

As to `CCc1cccc(-n2nnc(-c3nsc(NC(=O)c4ccc(C)cc4)n3)c2C)c1`, the Potency entry is “inactive”. Still for that read-out and setting: the entry for `Cc1ccc2[nH]c(=O)c(-c3nc4c(C)cccn4c3NCc3ccco3)cc2c1` is “inactive”. In the case of `Cn1c(C(=O)Nc2cccc(C(F)(F)F)c2)cc2c(=O)n3ccccc3nc21`, the Potency entry was “inactive”. On the same count and under the same terms, with `CCOc1ccc(NC(=O)CC2C(=O)N(c3cccc(OC)c3)C(=O)N2C2CCCCC2)cc1` (configuration not stated) the entry was “inactive”; with `CCCN1CN=C(NS(=O)(=O)c2ccc(NC(C)=O)cc2)NC1`, “inactive”. Take `Cc1ccn(CCC(=O)N2c3ccccc3CC2C)n1` (configuration not stated): the Potency entry is “inactive”. On the same count and under the same terms, with `CCOc1ccc(S(=O)(=O)N(CC(=O)NCCSCc2ccc(C)cc2)c2ccccc2)cc1` the entry was “inactive”; with `O=C1Cc2cc(S(=O)(=O)Nc3ccc(OC(F)(F)F)cc3)cc3c2N1CCC3`, “inactive”; with `Fc1ccccc1N=C1Nc2cccc3cccc1c23`, “inactive”.

Consider `Oc1ccc2ccccc2c1C=Nc1ccccc1`, for which the Potency is 2.51 µM (active). Same read-out and setting: with `Cc1nc2ccn(Cc3cccs3)c(=O)c2cc1C(=O)NCc1ccc(Cl)cc1` the entry was “inactive”; with `C=CCNc1nc(N)c([N+](=O)[O-])c(NC2CCCCC2)n1`, “inactive”; with `Clc1ccc(N/N=C/c2cccs2)nn1`, 35.5 µM (active). On to `Cc1nc(-c2ccc(F)cc2)c(CC(=O)Nc2cccc(S(=O)(=O)N3CCOCC3)c2)s1`, for which the activity, negative = inhibition is 9.73% [at 0.501 µM]. Take `COCCNC(=O)C(c1ccc(C)o1)N(Cc1ccccc1)C(=O)Cn1nnc2ccccc21` (configuration not stated): the Potency result is “inactive”. `O=C(NC1CCCCCC1)C1CCN(C(=O)c2ccc(Cl)cc2)CC1`: the activity, negative = inhibition is 6.11% [at 12.7 µM]. Turning to `N#Cc1c(NC(=O)c2ccc(N3CCOCC3)c([N+](=O)[O-])c2)sc2c1CCCC2`, the Potency result is “inactive”. For the compound `COc1cccc(NC(=O)CN2CCN(c3nc(-c4cccc(OC)c4)cs3)CC2)c1`, the Potency is 10 µM (active). For the compound `CSc1ccccc1NC(=O)c1cnc2sc(C)cn2c1=O`, the Potency result is “inactive”. For the compound `Cc1cc(Cl)c2oc(C(=O)NC(C)c3ccncn3)c(C)c2c1` (configuration not stated), the activity, negative = inhibition is -0.418% [at 102 µM].

Values taken from PubChem BioAssay AID504332 (National Center for Advancing Translational Sciences (NCATS), 2011).
